In all, about 140,000 compounds went through this assay and about 860 (0.61%) were called active. Cut-off read from the data, not from the text of the source: active = inhibition above about 25%; inactive = the rest. The list comes from a sample in which actives are over-represented; it also holds similar structures and randomly drawn compounds.
These molecules were tested against E3 ubiquitin-protein ligase RBX1 (Homo sapiens) + Cullin-1 (Homo sapiens) (UniProt P62877+Q13616) (assay: blocks human RBX1-Cullin-1 di-ubiquitin formation (AID 1347404)). Settings: in vitro K48 di-Ub FRET, acceptor:donor ratio, 45 min; at 10 µM; stronger effect = higher value.
Chain of E3 ubiquitin-protein ligase RBX1 (Homo sapiens) + Cullin-1 (Homo sapiens) (P62877 whole entry, looked up): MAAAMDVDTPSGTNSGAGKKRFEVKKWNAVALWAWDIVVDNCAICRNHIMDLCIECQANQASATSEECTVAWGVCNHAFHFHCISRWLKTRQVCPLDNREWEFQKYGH
Chain of E3 ubiquitin-protein ligase RBX1 (Homo sapiens) + Cullin-1 (Homo sapiens) (Q13616 whole entry, looked up): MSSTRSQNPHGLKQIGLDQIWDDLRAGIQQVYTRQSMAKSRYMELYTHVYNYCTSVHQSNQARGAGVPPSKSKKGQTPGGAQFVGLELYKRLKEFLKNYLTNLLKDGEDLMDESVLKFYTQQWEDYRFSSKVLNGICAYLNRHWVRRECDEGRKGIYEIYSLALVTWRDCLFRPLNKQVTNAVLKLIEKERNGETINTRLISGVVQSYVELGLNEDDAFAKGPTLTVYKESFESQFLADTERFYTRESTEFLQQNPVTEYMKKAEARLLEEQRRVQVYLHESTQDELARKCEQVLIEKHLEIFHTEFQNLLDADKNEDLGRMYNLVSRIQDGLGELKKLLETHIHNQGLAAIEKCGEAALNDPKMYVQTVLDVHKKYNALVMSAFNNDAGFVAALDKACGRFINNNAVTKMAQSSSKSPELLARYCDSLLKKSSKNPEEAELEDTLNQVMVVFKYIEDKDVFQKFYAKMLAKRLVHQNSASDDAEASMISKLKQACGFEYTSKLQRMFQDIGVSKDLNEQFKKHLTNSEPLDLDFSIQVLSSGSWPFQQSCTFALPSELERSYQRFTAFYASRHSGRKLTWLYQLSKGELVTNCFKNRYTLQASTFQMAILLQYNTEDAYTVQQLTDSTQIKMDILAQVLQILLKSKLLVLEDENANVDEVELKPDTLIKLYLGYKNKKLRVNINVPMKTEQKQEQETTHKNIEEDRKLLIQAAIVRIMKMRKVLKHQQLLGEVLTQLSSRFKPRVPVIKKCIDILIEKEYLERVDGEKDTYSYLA

Row | SMILES | inhibition
1 | Cc1ccc(OCc2ccc(C(=O)N/N=C/c3sccc3C)cc2)cc1C | -9.15% (inactive)
2 | COCCN(C)C(=O)c1cc(NC(=O)c2ccccc2)cc2ncn(C3CCCC3)c12 | 12.6% (inactive)
3 | CCOc1cc(/C=C2/C(=O)NN(c3ccc(CC)cc3)C2=O)c(Br)c(Br)c1O | 54.1% (active)
4 | Cc1nc2c(sc3nc4ccccc4nc32)c(=O)[nH]1 | -2.71% (inactive)
5 | COc1ccccc1NC(=O)NC1CC(=O)N(CC(C)(C)C)C1 (stereo unspecified) | -2.73% (inactive)
6 | CC(C(=O)O)N1C(=O)/C(=C/c2ccc(N(C)C)cc2)SC1=S (stereo unspecified) | 52.9% (active)
7 | Clc1cccc(N2N=C(c3cccs3)CC2c2ccccc2)c1 (stereo unspecified) | -9.66% (inactive)
8 | CN(C)c1ccc(/C=C2\SC(=N)N(c3nccs3)C2=O)cc1 | -5.77% (inactive)
9 | c1ccc2c(Sc3ncnc4sc5c(c34)CCCC5)c[nH]c2c1 | 0.643% (inactive)
10 | Cc1ccc(C(=O)Nc2ccc(-c3nnc(SCC(=O)Nc4ccc(F)cc4)n3C)cc2)cc1 | 2.28% (inactive)
11 | CN1C(=O)C(C(=NCc2ccccc2)c2nn[nH]n2)C(=O)c2ccccc21 (stereo unspecified) | 2.67% (inactive)
12 | C=C(C)COc1ccc(NC(C)=O)cc1 | -3.18% (inactive)
13 | CCCc1sc(-n2c(C)cc(/C=C3/C(=O)NC(=S)N(C)C3=O)c2C)c(C#N)c1C | 76.1% (active)
14 | CC(C)C1=NN2C(=N)/C(=C/c3cccc(OCc4ccc(F)cc4)c3)C(=O)N=C2S1 | -4.78% (inactive)
15 | O=C(OCc1ccccc1)c1cncc(Br)c1 | -7.74% (inactive)
16 | O=C([C@@H]1C[C@H]1c1ccccc1)N1CCOc2ccc(CN3CCN(c4ncccn4)CC3)cc2C1 | -2.65% (inactive)
17 | CC1CCN(CC(O)COC2CC3CCC2(C)C3(C)C)CC1 (stereo unspecified) | 0.492% (inactive)
18 | CC(=O)Nc1ccc(OC(=O)c2cccc(C)c2)cc1 | -0.55% (inactive)
19 | O=C(OCc1ccc(Br)cc1)c1ccccc1C(=O)c1ccccc1 | 3.15% (inactive)
20 | Cc1c(CN2CCc3[nH]nc(-c4cccc(F)c4)c3C2)cnn1C | 8.08% (inactive)
21 | CCN(CC)C(=O)c1sc(NC(=O)C(Sc2ccccc2)c2ccccc2)c(C#N)c1C (stereo unspecified) | 2.76% (inactive)
22 | COc1ccc(N2C(S)=C(C#N)C(=O)NC2c2ccc(-c3ccccc3Cl)o2)cc1 (stereo unspecified) | 24.9% (inactive)
23 | COCC(=O)N1CCCC(C(=O)c2cccc(C(F)(F)F)c2)C1 (stereo unspecified) | 11% (inactive)

Row | SMILES | inhibition
24 | COC(=O)c1ccccc1NC(=O)CCCC(=O)OCC(=O)c1ccc(Br)cc1 | 1.86% (inactive)
25 | Cc1cc(/C=C2/C(=N)N3N=C(c4ccccc4Cl)SC3=NC2=O)c(C)n1-c1ccc(Cl)cc1Cl | 2.61% (inactive)
26 | O=C(O)c1cc(-c2ccc(CC3=NC(=S)N(c4ccc(Cl)cc4)C3=O)o2)ccc1Cl | 101% (active)
27 | CCOc1ccc(Cl)cc1S(=O)(=O)N1CCCCC1C (stereo unspecified) | 3.07% (inactive)
28 | Cn1c(=O)c2c(nc(SCC(=O)Nc3ccc(OC(F)(F)F)cc3)n2Cc2cccc(Cl)c2)n(C)c1=O | 10% (inactive)
29 | Cc1ccc2nc(CNC(=O)Cn3nnnc3CN3CCC(C)CC3)cn2c1 | -3.66% (inactive)
30 | Cc1ccc(C2Oc3ccccc3C3CC(c4cccs4)=NN32)o1 (stereo unspecified) | 0.171% (inactive)
31 | CC1=Nc2nnnn2C(c2ccc(Br)cc2)C1C(=O)Nc1ccccc1 (stereo unspecified) | 0.6% (inactive)
32 | Nc1nc2c(ncn2S(=O)(=O)c2ccc(C(=O)O)cc2)c(=O)[nH]1 | 7.51% (inactive)
33 | CCOc1ccc(/C=C2\C(=O)NN(c3ccc(Cl)c(Cl)c3)C2=O)cc1OCC | 1.02% (inactive)
34 | CC(C)(C)NS(=O)(=O)c1ccc(NC(=O)C2CCCO2)cc1 (stereo unspecified) | -1.62% (inactive)
35 | COc1ccc(C(Nc2cc(C)ccn2)c2ccc3cccnc3c2O)c(OC)c1OC (stereo unspecified) | 2.02% (inactive)
36 | O=C([O-])c1ccc(C[n+]2c3ccccc3n3nc4c(cc32)c2cccc3cccc4c32)cc1 | -16.8% (inactive)
37 | COc1ccccc1-c1nc(CN2CCCC2c2n[nH]c(=O)[nH]2)c(C)o1 (stereo unspecified) | -4.69% (inactive)
38 | Clc1ccccc1CSc1nncn2c1cc1occc12 | 6.61% (inactive)
39 | CCCNC(=O)C1CCN(Cc2ccccc2C)CC1 | 4.05% (inactive)
40 | Cc1cc(C(=O)O)ccc1NCc1ccccc1 | 15.3% (inactive)
41 | CCc1ccccc1-c1nc2c(cnn2C)[nH]1 | 5.57% (inactive)
42 | Cc1cc(O)c(C(=O)C2=CSc3nnc(-c4ccccc4)n3N=C2)cc1Cl | 2.34% (inactive)
43 | C=CCn1c(SCC(=O)c2ccccc2)nc2ccccc2c1=O | 2.49% (inactive)
44 | Cc1ccc(C2=NN3C(=N)/C(=C/c4ccco4)C(=O)N=C3S2)cc1 | 34.8% (active)
45 | COc1cccc(-c2nn3c(-c4cccc(C(F)(F)F)c4)nnc3s2)c1 | -4.15% (inactive)
46 | NC(=O)c1ccccc1NC(=O)c1ccc(CN2CCCCC2)cc1 | 4.02% (inactive)

Row | SMILES | inhibition
47 | N#CC1C(=N)OC2=C(C(=O)CCC2)C1c1ccsc1 (stereo unspecified) | 6.79% (inactive)
48 | COc1ccc(C(=O)Nc2ccc3nc(N4CCCCC4)cc(C)c3c2)cc1OC | -8.5% (inactive)
49 | O=[N+]([O-])c1ccccc1/C=N/Nc1nc2c(s1)CCCC2 | -4.02% (inactive)
50 | CCC(NC1CCN(c2nc(C)c3cc(C)c(C)cc3n2)CC1)c1ccncc1 (stereo unspecified) | 57.6% (active)
51 | CCOc1cccc2c1N[C@@H](c1ccc(C(=O)O)cc1)[C@H]1CC=C[C@@H]21 | 68.9% (active)
52 | CC1(C)N=C(SCc2ccccc2Cl)c2ccccc2N1 | -9.73% (inactive)
53 | Cc1ccc(NC(=O)C(=O)NC(=O)c2n[nH]c3c2CCCC3)cc1 | 2.41% (inactive)
54 | Cc1ccc(C)c(NC(=O)NC2CCCc3ccccc32)c1 (stereo unspecified) | -5.58% (inactive)
55 | CN(C)/C=C/c1c(C#N)c(=O)oc2ccccc12 | 9.69% (inactive)
56 | O=C(COC(=O)c1cc(Cl)c(Cl)cc1C(=O)OCC(=O)c1ccccc1)c1ccccc1 | 7.68% (inactive)
57 | CCCCCOc1cccc(OCC(=O)Nc2cccc(OC)c2)c1 | 0.894% (inactive)
58 | Cc1ccc(N2C(=O)/C(=C\c3ccc(Cl)cc3)SC2=S)cc1 | 8.97% (inactive)
59 | Cc1ccc(C)c(-n2nnc(C(=O)Nc3ccc(N4CCN(C)CC4)cc3)c2C)c1 | 12.2% (inactive)
60 | CCOC(=O)C1C(C)=NC(=O)NC1c1cn(-c2ccccc2)nc1-c1ccc(Cl)cc1 (stereo unspecified) | -6.88% (inactive)
61 | Cc1scc(Cc2csc(C)c2C)c1C | -4.02% (inactive)
62 | O=C(Nc1ccc(S(=O)(=O)O)c2ccccc12)c1ccc(C(=O)Nc2ccc(S(=O)(=O)O)c3ccccc23)cc1 | 2.57% (inactive)
63 | Cc1noc(C)c1C(=O)Nc1ccc(C(F)(F)F)cc1 | 1.67% (inactive)
64 | CC1(C)CC(=O)C(=Cc2c[nH]c3ccccc23)C(=O)C1 | -0.144% (inactive)
65 | Cc1ccccc1OC(C)C(=O)Nc1nccs1 (stereo unspecified) | 0.702% (inactive)
66 | CCc1nccn1CCC(=O)NCc1nc(-c2ccc(NC(=O)c3ccc(COC)o3)cc2)oc1C | -7.82% (inactive)
67 | Cc1ccccc1CS(=O)(=O)N1CCC(Cc2ccccc2)CC1 | 8.78% (inactive)
68 | CN(C)CCOCCOC(c1ccccc1)c1ccccc1C(F)(F)F (stereo unspecified) | 0.845% (inactive)
69 | Brc1ccc(C#Cc2cccs2)cc1 | -4.29% (inactive)

Row | SMILES | inhibition
70 | O=C(c1nn2c(C(F)(F)F)c3c(nc2c1Cl)-c1ccccc1CC3)N1CCN(c2ccc(F)cc2)CC1 | -4.56% (inactive)
71 | CCOC(=O)C(C(=O)OCC)c1ccc(OC)cc1[N+](=O)[O-] | 2.12% (inactive)
72 | O=C(Nc1ccc(S(=O)(=O)O)c2cc(S(=O)(=O)O)cc(O)c12)c1ccccc1 | 63.3% (active)
73 | COC(=O)c1cc2ccccc2n1C | -2.5% (inactive)
74 | Cc1ccc(N=C2S/C(=C\c3cc(Cl)ccc3O)C(=O)N2C)cc1C | -0.425% (inactive)
75 | Cc1cnc(Sc2nccn2C)c([N+](=O)[O-])c1 | -1.03% (inactive)
76 | O=C(C[n+]1c2ccccc2n2nc3c(cc21)c1cccc2cccc3c21)Nc1nc2ccccc2[nH]1 | 93.1% (active)
77 | O=c1cc(Cl)c2ccccc2o1 | -4.6% (inactive)
78 | Oc1ccc2oc(SCCOCCOCCOCCSc3cc4cc(O)ccc4o3)cc2c1 | 0.44% (inactive)
79 | C/C(=N\O)c1sc2nc3ccccc3n2c1C | 26.5% (active)
80 | Cc1[nH]c2ccccc2c1C(c1cccnc1)N1CCN(c2ccc(F)cc2)CC1 (stereo unspecified) | 2.08% (inactive)
81 | Cc1cc(Oc2cc(-n3[nH]c(=O)c4ccccc4c3=O)nc(-c3ccccc3)n2)cc(C)c1Cl | 7.28% (inactive)
82 | O=C(NC(=S)N1CCCC1)c1ccc(Br)o1 | 4.57% (inactive)
83 | COc1ccc(-c2cc(-c3ccc(C)cc3)nc3sc(C(=O)Nc4ccc(C)cc4C)c(N)c23)cc1OC | 7.9% (inactive)
84 | CCCC(=O)NC(=S)Nc1ccccc1Sc1ncnc2scc(-c3ccccc3)c12 | 3.87% (inactive)
85 | CCN(CC1CCCN(CCc2cccc(OC)c2)C1)C1CCN(C(C)=O)CC1 (stereo unspecified) | -12.6% (inactive)
86 | Cc1cccc(C(=O)Nc2ccc(C)cc2C)c1 | -1.04% (inactive)
87 | CCOc1ccc(-n2c(Sc3c(N)c4c5c(sc4[nH]c3=O)CCC5)nnc2-c2nn(C)c(C)c2Cl)cc1 | -4.22% (inactive)
88 | CCOC(=O)C1=C(C)N=c2s/c(=C\c3ccc(N(CC)CC)cc3O)c(=O)n2C1c1ccc(Br)cc1 (stereo unspecified) | 49.4% (active)
89 | CCOC(=O)C1=C(C)N=c2s/c(=C\c3cc(C)n(-c4ccc(Br)cc4)c3C)c(=O)n2C1c1ccccc1Cl (stereo unspecified) | -10.4% (inactive)
90 | Cc1ccc(-c2csc(NNC(=O)c3ccccc3)n2)cc1 | -5.78% (inactive)
91 | N=C1/C(=C/c2cccc(OC(=O)c3ccc(Cl)cc3)c2)C(=O)N=C2SC(c3cccs3)=NN12 | 49.6% (active)

From PubChem BioAssay AID1347404 (Pan Lab, Icahn School of Medicine at Mount Sinai, 2020)
